rCAG binder: r(CAG) repeat RNA binding; TO-PRO-1 dye displacement fluorescence; inhibition, % at 3 µM; 370,000 tested, 1.3% active;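 active means inhibition above the plate cutoff, the mean of all test compounds on that plate plus 3 SD, cut at about 35% in these data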;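 further: 0% = DMSO alone and 100% = 100 µM mitoxantrone as full dye displacement; higher means more dye released from RNA so lower well fluorescence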
PAFAH1B2 inh: PAFAH1B2 (human) inhibition; P68402; recombinant PAFAH1B2, FP-rhodamine activity probe, fluorescence polarization; inhibition, % at 3.39 µM; 340,000 tested, 1.2% active; AID 492953;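 active means inhibition above the mean of all tested compounds plus 3 SD, cut at about 24% in these data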;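 further: 0% = enzyme with DMSO and 100% = wells lacking PAFAH1B2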
EBNA-1 inh: blocks EBNA-1 binding to DNA | EBNA-1 DNA binding, fluorescence polarization | inhibition, % at 14.8 µM | 300,000 tested, 0.34% active | AID 1950; in the data active means inhibition above about 28%
ZTA counter: blocks Epstein-Barr virus ZTA, an EBNA-1 counter-screen; 320,000 tested, 0.15% active; P03206; ZTA-DNA binding, fluorescence polarization; inhibition, % at 11 µM; AID 2234; in the data active means inhibition above about 33%
Target sequence (P03206 whole entry, looked up): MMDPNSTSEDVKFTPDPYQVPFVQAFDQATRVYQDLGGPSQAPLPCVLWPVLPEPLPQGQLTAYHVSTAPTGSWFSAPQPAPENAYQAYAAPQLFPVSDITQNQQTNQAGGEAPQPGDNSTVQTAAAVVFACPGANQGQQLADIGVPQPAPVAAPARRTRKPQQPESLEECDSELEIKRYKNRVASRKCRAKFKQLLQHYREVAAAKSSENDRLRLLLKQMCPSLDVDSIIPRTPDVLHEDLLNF
PAFAH1B3 FP inh: inhibitors of human PAFAH1B3. AID 492972. recombinant PAFAH1B3, FP-rhodamine probe, fluorescence polarization. Q15102. inhibition, % at 3.39 µM. 340,000 tested, 0.28% active;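 active means inhibition above the screen-wide average of all tested compounds plus 3 SD, cut at about 25% in these data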;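 further: 0% = enzyme with DMSO only and 100% = wells lacking PAFAH1B3 protein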
Target sequence (Q15102 whole entry, looked up): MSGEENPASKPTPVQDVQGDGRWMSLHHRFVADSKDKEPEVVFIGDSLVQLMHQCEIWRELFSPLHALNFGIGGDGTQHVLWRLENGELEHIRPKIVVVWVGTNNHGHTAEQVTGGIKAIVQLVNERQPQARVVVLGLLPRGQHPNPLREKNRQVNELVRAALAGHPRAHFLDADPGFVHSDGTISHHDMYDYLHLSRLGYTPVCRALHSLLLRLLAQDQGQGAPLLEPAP
PAFAH2 FP inh: inhibitors of human PAFAH2; 340,000 tested, 0.99% active; inhibition, % at 3.39 µM; Q99487; recombinant PAFAH2, FP-rhodamine activity probe, fluorescence polarization;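 active means inhibition above the mean over all tested compounds plus 3 SD, cut at about 30% in these data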;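 further: inhibitors block probe labeling of enzyme so polarization drops; 0% = enzyme with DMSO and 100% = wells lacking PAFAH2 protein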
Starred values were filed as active, the others as inactive; . = not tested or not shown; + = active, no number. Sampled rows, rich in hits. Any-hit rate of the full collection: about 2.9%.

SMILES	rCAG binder	PAFAH1B2 inh	EBNA-1 inh	ZTA counter	PAFAH1B3 FP inh	PAFAH2 FP inh
CCCCn1c(N)c(N(CCOC)C(=O)c2ccc(N3C(=O)c4ccccc4C3=O)cc2)c(=O)[nH]c1=O	1	2	.	.	3	-5
O=C(COC(=O)/C=C/c1ccccc1[N+](=O)[O-])NCc1ccco1	2	5	.	.	13	55*
O=C(NC1CCCC1)C(c1ccccc1)n1c(-c2cccc3ccccc23)nc2ccccc21 (stereo unspecified)	5	.	.	.	.	.
O=c1cc(SCc2ccc(Cl)cc2Cl)nc[nH]1	2	25*	.	.	6	3
O=C(Oc1nsnc1N1CCOCC1)N1CCOCC1	1	5	8	-1	5	31*
COc1ccc(C(=O)NNC(=O)C2=NN(c3ccccc3)C(=O)CC2)cc1	-1	3	-9	-2	3	2
O=c1c2cnn(-c3ccccc3)c2nc(-c2cccs2)n1-c1ccc(Cl)cc1	8	5	-6	10	3	3
COc1cccc(Nc2nc(C(N)Cc3ccc(C(F)(F)F)cc3)cs2)n1 (stereo unspecified)	15	.	.	.	.	.
COc1cccc(/C=N/NC(=O)CNC(=O)COc2ccccc2)c1O	5	7	8	13	11	3
O=C(O)c1ccc(-c2ccc(/C=C3\NC(=O)N(Cc4ccc(Cl)cc4)C3=O)o2)cc1Cl	53*	8	.	.	22	30*
CNC(=O)c1cc(C(=O)c2ccccc2Br)c[nH]1	1	7	-7	-8	11	15
Cc1cc2c(cc1S(=O)(=O)NCC(C)c1ccccc1)n(C)c(=O)c(=O)n2C (stereo unspecified)	-1	26*	-14	1	6	-6
COc1cccc(C(=O)OCC(=O)Nc2ccc3c(c2)OCCO3)c1	4	9	.	.	14	76*
COc1ccccc1CNC(=O)COC(=O)c1ccc(C)c(S(=O)(=O)N2CCCCC2)c1	-5	5	2	-2	10	42*
Cc1ccc(SC2=C(N(C)C)C(=O)c3ccccc3C2=O)cc1	6	25*	.	.	34*	19
CC(C)CC(C(=O)O)N1C(=O)C2C3CC(C2C1=O)C1C(c2ccccc2)c2sc(=O)[nH]c2SC31 (stereo unspecified)	31	40*	2	3	-2	-1
Cc1c(C)c2c(OCC(=O)NC3CC3)cc3c(c2oc1=O)CCC(C)(C)O3	-5	11	-4	-5	0	78*
O=C(O)c1ccc(Nc2nc3ccccc3nc2NS(=O)(=O)c2cccs2)cc1	12	0	6	8	2	12
Oc1c(Cl)cc(Cl)cc1/C=N/c1nc(-c2ccc(Cl)cc2)cs1	.	48*	2	-9	4	8
COc1ccc2c(ccc[n+]2CC(=O)c2ccccc2)c1	2	-7	.	.	-4	-2
Cc1[nH]n(-c2ccccc2)c(=O)c1N=Nc1ccccc1C(=O)O	33	4	-8	-18	10	5
COc1ccccc1NC(=S)NCCc1ccc(Cl)cc1	-2	34*	-6	-1	5	-3
CN(C(=O)COC(=O)c1ccc2ccccc2n1)C1CCS(=O)(=O)C1 (stereo unspecified)	-1	2	+	+	6	0
Oc1oc(-c2ccccc2Br)nc1C=Nc1ccc(Br)cn1	2	-3	24	12	4	53*
C=CCOc1c(Cl)cc(CNc2ccc(N(C)C)cc2)cc1OC	12	4	+	+	7	11
SMILES	rCAG binder	PAFAH1B2 inh	EBNA-1 inh	ZTA counter	PAFAH1B3 FP inh	PAFAH2 FP inh
Cc1cccc(OCCNS(=O)(=O)c2ccc(Cl)cc2)c1	1	24*	.	-10	-3	3
COc1nc(OC)nc(N2CCC(C(=O)N(C)Cc3ccccc3F)CC2)n1	-2	.	.	.	.	.
Cc1nc(CS(=O)(=O)c2ccc(Cl)cc2)sc1C(=O)O	-1	25*	0	-5	7	21
CC(=O)N(C)c1ccc(N=Cc2cc3c(cc2[N+](=O)[O-])OCO3)cc1	7	4	3	-4	3	6
O=S(=O)(NCC(c1ccc2c(c1)OCO2)N1CCOCC1)c1ccc(Br)cc1 (stereo unspecified)	-6	25*	9	6	3	-2
Cc1ccc(-c2c(NC(=O)C3CC3)nc3ncccn23)cc1	1	.	.	.	.	.
COc1cccc(CC(=O)OCC(=O)NC2(C#N)CCCC2)c1	3	3	.	1	6	3
O=C(O)c1ccccc1O	2	-8	-1	11	6	-2
CS(=O)(=O)c1ccc(C(=O)OCC(=O)NCc2cccs2)cc1[N+](=O)[O-]	3	-3	.	.	8	38*
O=C(COC(=O)c1cccc(C(F)(F)F)c1)NC(=O)NC1CCCC1	-3	1	.	.	2	13
CC(C)Cc1nnc(NC(=O)C23CC4CC(CC(C4)C2)C3)s1	-1	20	-20	-14	0	5
CN(Cc1ccccc1F)C(=O)CCNC(=O)c1ccc(C(C)(C)C)cc1	-3	28*	.	-1	1	-3
O=C(COC(=O)c1ccc([N+](=O)[O-])s1)NNC(=O)c1ccccc1	.	10	.	.	36*	36*
COC(=O)C1=C(C)N(Cc2cccc(C(F)(F)F)c2)C(=NCc2ccc3c(c2)OCO3)NC1c1cccc(F)c1 (stereo unspecified)	5	.	.	.	.	.
Cc1nc2c(C(=O)NCCC3=CCCCC3)c[nH]n2c(=O)c1Cl	71*	12	6	3	15	9
CC(=O)c1ccc(NC(=O)C2CCCN(S(=O)(=O)c3cccc4nonc34)C2)cc1 (stereo unspecified)	.	29*	-6	-9	7	-2
CCN(CC)c1ccc(C(=O)OCC(=O)Nc2cc3oc4ccccc4c3cc2OC)cc1	4	1	-5	0	-2	3
c1ccc(-c2c[nH]c3cccc(C4CCCCC4)c23)cc1	4	.	.	.	.	.
O=C1CC(Nc2ccc(N3CCOCC3)cc2)C(=O)N1c1ccccc1 (stereo unspecified)	.	5	-5	8	-6	-1
O=C(NCc1ccccc1)C(=O)Nc1nc(C23CC4CC(CC(C4)C2)C3)cs1	1	12	-4	-6	7	-1
CN(C)S(=O)(=O)c1cccc(C(=O)Nc2cc(Cl)ccc2O)c1	13	24*	-11	2	-3	-3
FC(F)(F)c1cccc(Cn2ccc3ccc(-c4ccc5ccn(Cc6cccc(C(F)(F)F)c6)c5c4)cc32)c1	11	.	.	.	.	.

From PubChem
